Results from PubChem BioAssay.

System: not listed separately
Assay: probe aNOTCH2 binding on compound microarray – biochemical, small-molecule microarray, 635/667 nm fluorescence, primary screen (AID 1121);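 also: score merges feature fluorescence read at 667 nm with its signal to noise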
Conditions: higher = more signal
`CC=CC1=C(CO)[C@H](O)[C@H]2O[C@H]2[C@H]1O` showed a composite z-score of -0.146.
`CC(=O)OC[C@H]1O[C@@H](ON=C[C@@H](C)[C@H](OCc2ccccc2)C(C)C)[C@H](OC(C)=O)[C@@H](OC(C)=O)[C@@H]1OC(C)=O` gave a composite z-score of -0.159.
`CC(C)[C@@H](OCc1ccccc1)[C@H](C)C=NOC[C@@H](C)[C@H](OCc1ccccc1)C(C)C` showed a composite z-score of -0.126.
For `[N-]=[N+]=NCc1ccccc1[C@@H]1OC(c2ccc(OCCCO)cc2)=N[C@]1(Cc1ccccc1)C(=O)N1CCOCC1`, the composite z-score was 0.34.
In the case of `CCCC=C(CCC)[C@@H](NC(=O)c1ccc(-c2ccccc2)cc1)c1ccc(C(=O)OC)cc1`, the composite z-score is reported as 0.0382.

Molecular target: Carbonic anhydrase 2 (Homo sapiens) (UniProt P00918)
Assay: compounds binding carbonic anhydrase 2 – biochemical, small-molecule microarray, Alexa647-labelled CAII, profiling panel (AID 1122)
Conditions: CAII-A647 binding fluorescence, higher = more signal
`CCCNC(=O)OC[C@H]1O[C@H](CCON=CC[C@@H]2C=C[C@H](OC(C)=O)[C@@H](COC(C)=O)O2)C=C[C@@H]1Oc1ccc(OC)cc1` gave a composite z-score of -0.0893.
With `O[C@@H](Cc1ccccc1)[C@H]1C2C=CCCC(c3ccccc3)=C2CN1Cc1cccc(Cl)c1` (stereo partly specified) the composite z-score was 0.371.
With `CCCC[C@@H]1C[C@H]1[C@@H](NS(=O)(=O)c1cccc2cccnc12)c1ccc(-c2ccccc2)cc1` the composite z-score was 0.529.
With `O=C1C2=CC[C@H]3C(=O)N(Cc4ccc5c(c4)OCO5)C(=O)[C@H]3[C@H]2[C@H](O)[C@@H]2O[C@H]12` the composite z-score was -0.0365.
Molecule `CCOC(=O)[C@H](CC(C)C)NC(=O)CCC1CC(OC(=O)NCCc2ccc(F)cc2)CC2(CCCC(COC(=O)NCc3ccccc3)O2)O1` (stereo partly specified) has a composite z-score of 0.274.
`CCCNC(=O)[C@@H]1c2ccccc2C(=O)N(Cc2ccccc2Cl)[C@H]1c1ccc(CO)cc1` showed a composite z-score of 0.585.
In the case of `CO[C@@H]1COC(=O)CC=C[C@@H](C)COC(=O)[C@H](COCc2ccccc2)NC(=O)CC=C[C@H]1C`, the composite z-score is reported as -0.788.
Work on `C=COC[C@H]1CN2[C@@H](CC[C@@H](C)[C@@H]2c2ccc(Br)cc2)C(=O)O1` yielded a composite z-score of 0.459.
`COC(=O)[C@H](C)NC(=O)CCC1CC(OC(=O)NCCc2ccc(F)cc2)CC2(CCCC(COC(=O)NCCc3ccc(Cl)cc3)O2)O1` (stereo partly specified) showed a composite z-score of 0.0606.
Molecule `COCCCNC(=O)[C@@]1(Sc2ccc(C)cc2)CC(=O)N(Cc2ccccc2)[C@@H]1c1ccc(CO)cc1I` has a composite z-score of 0.688.
`Cc1ccc(S(=O)(=O)N[C@@H]2COC(=O)[C@H](C)COC(=O)CC=C[C@H]2C)cc1` showed a composite z-score of -0.271.
`C=CC[C@]1(C(=O)NCc2ccccc2)N=C(c2ccc(OCCCO)cc2)O[C@H]1c1ccccc1` gave a composite z-score of 0.69.
For `CCOc1ccc(N2C(=O)/C(=C/C=C/c3ccccc3OC)S(=O)(=O)C2c2cccc([N+](=O)[O-])c2)cc1` (stereo unspecified), the composite z-score was -0.138.
Molecule `CO[C@H]([C@@H](C)[C@H](OC)c1ccccc1)[C@H](C)[C@@H](OC)[C@H](C)C(C)=O` has a composite z-score of -0.505.
Molecule `CC(=O)O[C@H]1C2=C(C(=O)[C@@H]3O[C@@H]31)[C@H]1C(C)O[C@@H]2[C@@]23C(=O)[C@@H]4O[C@@H]4[C@@H](O)C2=CO[C@H](C)[C@@H]13` (stereo partly specified) has a composite z-score of -0.0716.
`CC(C)=NOCc1ccc(-c2cc(-c3ccccc3)no2)cc1` gave a composite z-score of -0.145.
In the case of `C=CCC(OC(C)=O)[C@@H]1[C@@H](N(Cc2cc3ccccc3o2)C(=O)Cc2ccc(F)cc2)c2cc(OCCCO)ccc2N1C(=O)Cc1ccc(OC)cc1` (stereo partly specified), the composite z-score is reported as -0.446.
In the case of `CCN1C(=O)[C@H]2[C@H]3[C@H](O)C=CC(=O)[C@@H]3CC[C@H]2C1=O`, the composite z-score is reported as -0.132.
With `CC(C)OC(=O)C=C1C[C@@H](c2ccc(C#N)cc2)O[C@@H](c2ccc(C#N)cc2)O1` the composite z-score was 0.693.
`NC(=O)NCC#Cc1ccc2c(c1)[C@]1(C(=O)N2)[C@H](c2ccc(O)cc2)N2[C@H](c3ccccc3)[C@H](c3ccccc3)OC(=O)[C@H]2[C@@H]1C(=O)N1CCCCCCC1` gave a composite z-score of 0.39.
For `Cc1cc2c(nc1C)CCCN2CC(O)CN1CCN(C)CC1` (stereo unspecified), the composite z-score was 0.622.
With `C[C@@H]1C=CCC(=O)OC[C@H](C)C(=O)N[C@@H](C)C(=O)OC1` the composite z-score was -0.385.
For `COc1ccc([Si](C)(C)[C@@H]2[C@@H](CCO)O[C@]3(C(=O)N(Cc4ccc(NC(C)=O)cc4)c4ccccc43)[C@H]2C)cc1`, the composite z-score was 0.574.
In the case of `COc1ccc([Si](C)(C)[C@H]2[C@H](CC(=O)N3CCC[C@H]3CO)O[C@@]3(C(=O)N(Cc4cccc(N5C(=O)COc6ccccc65)c4)c4ccccc43)[C@@H]2C)cc1`, the composite z-score is reported as 0.437.
In the case of `C[C@@H](c1ccccc1)N1C(=O)[C@H]2[C@H]3[C@H](O)C=CC(=O)[C@@H]3CC[C@H]2C1=O`, the composite z-score is reported as 0.572.
For `C=C(COC)/C(=C/C[C@H](OC(=O)c1ccncc1)c1ccc(CO)o1)c1cc(C(=O)OC)ccc1OC`, the composite z-score was 0.554.
Molecule `COC(=O)CC=C[C@H](C)[C@H](CO)NS(=O)(=O)c1ccc(C)cc1` has a composite z-score of 0.131.
`C#CCCCON=C1C[C@@H](O)[C@@H](O)[C@@H]2[C@@H]3C(=O)N(c4cccc(Oc5ccccc5)c4)C(=O)[C@@H]3CC[C@@H]12` gave a composite z-score of 0.256.
`CC(C)(C)OC(=O)CC[C@]1(C(N)=O)COC(c2ccc(OCCCO)cc2)=N1` gave a composite z-score of 0.983.
With `CC[C@@H](c1ccccc1)n1c(=O)n2n(c1=O)[C@H]1[C@H](O)[C@@H]3O[C@@H]3C(=NOCC=C(C)CCC=C(C)C)[C@H]1CC2` the composite z-score was 0.406.
Molecule `COc1ccc(O[C@H]2C=C[C@@H](c3ccccc3)O[C@@H]2COC(=O)CCC(C)=NOC(C)CN2CCCCc3nc(C)c(C)cc32)cc1` (stereo partly specified) has a composite z-score of 0.456.
Molecule `CC=CC1=C(CO)[C@H](O)[C@H]2O[C@H]2[C@H]1O` has a composite z-score of -0.173.
`CC(=O)OC[C@H]1O[C@@H](ON=C[C@@H](C)[C@H](OCc2ccccc2)C(C)C)[C@H](OC(C)=O)[C@@H](OC(C)=O)[C@@H]1OC(C)=O` gave a composite z-score of -0.934.
`CC(C)[C@@H](OCc1ccccc1)[C@H](C)C=NOC[C@@H](C)[C@H](OCc1ccccc1)C(C)C` showed a composite z-score of -0.265.
Molecule `[N-]=[N+]=NCc1ccccc1[C@@H]1OC(c2ccc(OCCCO)cc2)=N[C@]1(Cc1ccccc1)C(=O)N1CCOCC1` has a composite z-score of 0.514.
In the case of `CCCC=C(CCC)[C@@H](NC(=O)c1ccc(-c2ccccc2)cc1)c1ccc(C(=O)OC)cc1`, the composite z-score is reported as 0.185.
